From PubChem BioAssay (NCI) come the findings set out here.

Structures are written as SMILES. Compounds without any hit were thinned out: in the full panel of roughly 83,000, 20% have a hit.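 Activity criterion: percent growth below 10, measured after cells in 96-well plates were exposed to a single compound concentration for 48 hours.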 Values without a mark were called inactive. Active and inactive are the calls of the source.

Holding throughout (assay): NCI-60 one-dose screen, 48 h (100 = growth as untreated, 0 = no growth, -100 = all killed)
One assay concerns SK-MEL-2 melanoma. Particulars: 10 µM unless noted.
A further assay deals with EKVX NSCLC. The conditions noted are these: 10 µM unless noted.
The subject of the next assay is SN12C renal. The conditions noted are these: 10 µM unless noted.
A further assay has as its system UO-31 renal. Particulars: 10 µM unless noted.
The subject of the next assay is TK-10 renal. The conditions noted are these: 10 µM unless noted.
A further assay deals with ACHN renal. Particulars: 10 µM unless noted.
The subject of a further assay is CAKI-1 renal. Particulars: 10 µM unless noted.
The subject of the next assay is A498 renal. Particulars: 10 µM unless noted.
A further assay deals with CCRF-CEM leukemia. The conditions noted are these: 10 µM unless noted.
The next assay concerns MOLT-4 leukemia. Particulars: 10 µM unless noted.
For a further assay, the system named is SR leukemia. Particulars: 10 µM unless noted.
In the next assay the test system is RPMI-8226 leukemia. The conditions noted are these: 10 µM unless noted.
A further assay has as its system OVCAR-8 ovarian. The conditions noted are these: 10 µM unless noted.
The next assay relates to OVCAR-5 ovarian. Particulars: 10 µM unless noted.
The subject of another assay is OVCAR-4 ovarian. The conditions noted are these: 10 µM unless noted.
For a further assay, the system named is SK-OV-3 ovarian. Particulars: 10 µM unless noted.
In the next assay the test system is IGROV1 ovarian. The conditions noted are these: 10 µM unless noted.
The subject of another assay is OVCAR-3 ovarian. Particulars: 10 µM unless noted.
The subject of another assay is NCI/ADR-RES ovarian. Particulars: 10 µM unless noted.
Another assay concerns HS 578T breast. Particulars: 10 µM.

For the molecule `C#CC[C@@H]1C[C@]2(C)[C@H]3CC[C@@H]4[C@H]5C(C(=C)C)CC[C@]5(C(=O)NCCCCCCCCN)CC[C@@]4(C)[C@]3(C)CC[C@H]2C(C)(C)[C@H]1OC(C)=O` (some centres not stated), the growth in the assay with SK-MEL-2 melanoma was 112%; with EKVX NSCLC it was 103%; in the assay on SN12C renal it was 96.3%; in the assay with UO-31 renal it was 75.5%; in the assay on TK-10 renal, 96.5%; in the assay with ACHN renal, 111%. The growth was 69.9% in the assay on CAKI-1 renal; 95.6% in the assay with A498 renal; -8.23% (active) in the assay on CCRF-CEM leukemia; 5.47% (active) in the assay with MOLT-4 leukemia; -16% (active) with SR leukemia; 0.0796% (active) with RPMI-8226 leukemia. Besides, the growth with OVCAR-8 ovarian is 91.3%; in the assay with OVCAR-5 ovarian, 108%; in the assay on OVCAR-4 ovarian it was 45.9%; with SK-OV-3 ovarian, 124%; with IGROV1 ovarian, 85.7%; in the assay on OVCAR-3 ovarian it was 55.4%. In addition, in the assay with NCI/ADR-RES ovarian, the growth was 93.8%.

Regarding `CCCCOc1ncnc2nc[nH]c12`, the growth with SK-MEL-2 melanoma is 104%; in the assay on EKVX NSCLC, 112%; in the assay with SN12C renal it was 102%; with UO-31 renal it was 99.7%; in the assay with TK-10 renal it was 101%; in the assay on ACHN renal, 101%. Further, the growth was 106% with CAKI-1 renal; 97% with A498 renal; 113% in the assay with CCRF-CEM leukemia; 91.9% in the assay on MOLT-4 leukemia; 88.7% in the assay with SR leukemia; 95.4% in the assay with RPMI-8226 leukemia. The growth was 99.4% in the assay on OVCAR-8 ovarian; 103% in the assay on OVCAR-5 ovarian; 102% in the assay on OVCAR-4 ovarian; 107% with SK-OV-3 ovarian; 124% in the assay with IGROV1 ovarian; 100% in the assay on HS 578T breast. Further, the growth in the assay on NCI/ADR-RES ovarian is 105%.

With `CC(C)[C@H](CN)NC[C@H](C)NS(=O)(=O)c1ccc(C(C)(C)C)cc1`, the growth was 101% with SK-MEL-2 melanoma; 90% in the assay on EKVX NSCLC; 99.8% with SN12C renal; 77.1% in the assay on UO-31 renal; 93.8% with TK-10 renal; 103% with ACHN renal. For the same molecule, the growth in the assay with CAKI-1 renal was 94.1%; with A498 renal it was 107%; with CCRF-CEM leukemia, 91.5%; with MOLT-4 leukemia, 92.6%; with SR leukemia, 110%; with RPMI-8226 leukemia, 90.4%. Moreover, the growth in the assay with OVCAR-8 ovarian was 97.5%; in the assay with OVCAR-5 ovarian it was 106%; in the assay with OVCAR-4 ovarian it was 87.5%; with SK-OV-3 ovarian, 105%; in the assay with OVCAR-3 ovarian, 103%; in the assay on HS 578T breast it was 87.9%. In the assay on NCI/ADR-RES ovarian, the growth is 104%.

For the molecule `COc1ccc(Br)c2ccccc12`, the growth with SK-MEL-2 melanoma was 113%; with EKVX NSCLC it was 94%; with SN12C renal, 112%; in the assay on UO-31 renal it was 70.3%; with TK-10 renal it was 118%; in the assay on ACHN renal, 102%. Further, the growth is 95.3% in the assay with CAKI-1 renal; 135% with A498 renal; 103% with CCRF-CEM leukemia; 91.6% with MOLT-4 leukemia; 96% in the assay with SR leukemia; 105% with RPMI-8226 leukemia. Besides, the growth in the assay with OVCAR-8 ovarian was 99.7%; in the assay with OVCAR-5 ovarian, 110%; in the assay with OVCAR-4 ovarian it was 117%; in the assay with SK-OV-3 ovarian, 115%; in the assay on OVCAR-3 ovarian, 112%; in the assay with HS 578T breast it was 112%. The growth in the assay on NCI/ADR-RES ovarian was 118%.

Take `CCN(CC)c1ccc2nc3c4ccccc4c(=O)cc-3n(-c3ccccc3)c2c1`: the growth was -37.2% (active) in the assay with SK-MEL-2 melanoma; -4.16% (active) in the assay with EKVX NSCLC; 13.2% with SN12C renal; -26.2% (active) in the assay with UO-31 renal; 13.6% with TK-10 renal; -1% (active) in the assay with ACHN renal. Also, the growth in the assay with CAKI-1 renal is -17.8% (active); in the assay on A498 renal, 17.6%; in the assay with CCRF-CEM leukemia it was 15.7%; in the assay with MOLT-4 leukemia, 2.41% (active); with SR leukemia, -5.63% (active); with RPMI-8226 leukemia, 6.27% (active). The growth in the assay on OVCAR-8 ovarian was 7.52% (active); in the assay on OVCAR-5 ovarian it was 10.7%; in the assay on OVCAR-4 ovarian, 6.28% (active); with SK-OV-3 ovarian it was 3.71% (active); with OVCAR-3 ovarian, -52.6% (active); with HS 578T breast it was -17.8% (active). The growth in the assay on NCI/ADR-RES ovarian was -7.19% (active).

With `NC(=Nc1ccccc1)SCCCSC(N)=Nc1ccccc1`, the growth in the assay with SK-MEL-2 melanoma was 90.8%; in the assay on EKVX NSCLC, 78.8%; in the assay on SN12C renal, 89.3%; in the assay on UO-31 renal, 42.1%; in the assay with TK-10 renal, 101%; with ACHN renal, 81.5%. Further, the growth is 76.4% in the assay with CAKI-1 renal; 80.2% in the assay on A498 renal; 79.3% in the assay with CCRF-CEM leukemia; 90.8% in the assay on MOLT-4 leukemia; 94.6% in the assay with SR leukemia; 73.4% in the assay on RPMI-8226 leukemia. Besides, the growth in the assay on OVCAR-8 ovarian was 86.4%; in the assay on OVCAR-5 ovarian, 86.4%; in the assay with OVCAR-4 ovarian, 76.8%; in the assay with SK-OV-3 ovarian, 97.3%; with IGROV1 ovarian it was 80.1%; with HS 578T breast it was 89%. In the assay on NCI/ADR-RES ovarian, the growth is 85.5%.

`Cn1nc(C(F)(F)F)cc1-c1cc(Cl)c(OCc2ccc(Cl)cc2)c(-c2ccc(Cl)c(C(F)(F)F)c2)c1O`: the growth in the assay with SK-MEL-2 melanoma was -33.8% (active); in the assay on EKVX NSCLC, 4.62% (active); with SN12C renal, 5.76% (active); with UO-31 renal, 0.656% (active); in the assay on TK-10 renal it was 2.92% (active); in the assay with ACHN renal, -11.4% (active). The growth was -19.2% (active) in the assay with CAKI-1 renal; -41.9% (active) in the assay with A498 renal; 9.85% (active) in the assay on CCRF-CEM leukemia; -14.2% (active) with MOLT-4 leukemia; 17.6% in the assay with SR leukemia; -21.8% (active) in the assay with RPMI-8226 leukemia. The growth in the assay with OVCAR-8 ovarian was 14.5%; with OVCAR-5 ovarian it was 10.3%; in the assay on OVCAR-4 ovarian, 17.2%; in the assay on SK-OV-3 ovarian, -7.57% (active); with IGROV1 ovarian it was 25.9%; in the assay on OVCAR-3 ovarian it was 7.63% (active). For the same molecule, the growth in the assay on NCI/ADR-RES ovarian was 1.22% (active).

In the case of `O=C1Nc2ccccc2/C1=C/c1c[nH]c2ccccc12`, the growth was 99.8% with SK-MEL-2 melanoma; 15.7% with EKVX NSCLC; 64.5% in the assay on SN12C renal; 29.3% in the assay on UO-31 renal; 110% in the assay on TK-10 renal; 66.7% in the assay with ACHN renal. In addition, the growth with CAKI-1 renal is 42.8%; with A498 renal it was 91.6%; in the assay with CCRF-CEM leukemia, 58.9%; in the assay on MOLT-4 leukemia it was 65.6%; in the assay on SR leukemia, 77.5%; in the assay on RPMI-8226 leukemia, 77.1%. Further, the growth with OVCAR-8 ovarian was 84.9%; with OVCAR-5 ovarian it was 105%; in the assay with OVCAR-4 ovarian it was 71.7%; with SK-OV-3 ovarian it was 95.7%; with IGROV1 ovarian it was 2.73% (active); in the assay on HS 578T breast it was 67.6%. Besides, the growth with NCI/ADR-RES ovarian was 89.6%.
